TTR transcr act – TTR transcription activators in neuroblastoma reporter cells, primary screen, cell-based, luminescence, SH-SY5Y, TTR promoter Gaussia luciferase | 92,000 compounds, 1.3% hits | activation, % at 16.7 µM | AID 1117267, 2014 | 100% = recombinant luciferase protein wells;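 active = activation above the mean of all tested compounds plus 3 SD, cut at about 9.5% in these data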;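 note: cells exposed to compounds for one day before reading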
HuH7 TTR inh – TTR promoter reporter inhibitors in hepatoma cells, counter-screen for TTR transcription activator project, cell-based, luminescence, HuH7 hepatoma; shares compounds with TTR transcr act; HuH7 TTR promoter-Gaussia luciferase reporter; inhibition, % at 16.7 µM; 1,100 compounds, 4% hits; AID 1117279, 2014;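 active = average inhibition above the solvent-only control wells' mean plus 3 SD, cut at about 15% in these data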;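 note: inhibitors lower well luminescence so higher value means more inhibition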
TTR act confirm – TTR transcription activators, retest, confirmation, cell-based, luminescence, SH-SY5Y, triplicate; AID 1117280, 2014; shares compounds with TTR transcr act; 1,100 tested, under 10 active; SHSY5Y TTR promoter Gaussia luciferase; 100% = purified Lucia enzyme wells, no cells; activation, % at 16.7 µM;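 active = mean activation above a set limit taken from the earlier primary screen, cut at about 11% in these data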
Hits are given with their value; i = inactive. The sample as a whole holds a higher share of hits than the screen did.

SMILES	TTR transcr act	others
CCc1nnc(NC(=O)c2cccc(S(=O)(=O)N3CCc4ccccc43)c2)s1	15	HuH7 TTR inh=i;TTR act confirm=i
COc1ccc(F)cc1-c1cc(C(C)=O)c2n(c1=O)CCC2	i
CCCCOc1ccc(C(=O)n2ccc3ccc(-c4ccc5ccn(Cc6ccc(OC)cc6)c5c4)cc32)cc1	i
O=C(Nc1nc2ncccn2c1-c1ccc(C(F)(F)F)cc1)c1ccccc1	i
Nc1c(C(=O)N2CCOCC2)cnn1Cc1ccccc1	i
CC(=O)c1ccc(Nc2cc(C)nc3ncnn23)cc1	i
CC(C)(C)C1=Nn2c(nnc2C2CCCCC2)SC1	i
CCn1c(C)nc2cc(S(=O)(=O)N3CCCC3)ccc21	i
Cc1ncoc1C(=O)Nc1nccs1	10.0	HuH7 TTR inh=i;TTR act confirm=i
Cc1ccc(CN[C@@H]2CC[C@@]34CCCN3C(=O)CCC[C@H]4C2)o1	i
NC(=O)c1sc2nc3c(c(-c4ccco4)c2c1N)CCC3	i
Cc1cc(C)c(CN2CCN(C(=O)Cn3cc(C)c(=O)[nH]c3=O)CC2)c(C)c1	i
COc1ccc(C(=O)N[C@H]2CC[C@@]34CCCN3C(=O)CCC[C@H]4[C@H]2C)cc1	i
CCCCn1c(SCC(=O)Nc2cc(C)on2)nc2cc(S(N)(=O)=O)ccc21	i
CCC(C)[C@H](NC(=O)[C@H](Cc1ccccc1)NC(=O)OC(C)(C)C)C(=O)NCc1ccccc1Br (stereo not given in full)	i
COc1ccc(CC(=O)NCc2ccccc2)cc1OC	i
C=CCN1C(=O)[C@H](CC(=O)NCc2cccc3ccccc23)[C@@]2(C(=O)OCC)CCCC=C12	i
Cc1ccc(/C=N/NC(=O)c2ccc(NC(=O)c3ccccc3Cl)cc2)o1	i
CCN1C(=NCCc2ccc([N+](=O)[O-])cc2)N[C@@H](c2ccccc2)[C@H](C(=O)OC)[C@H]1C	i
S=c1[nH]nc(COc2ccccc2)n1/N=C/c1cccc(Br)c1	i
COc1cccc(NC(=O)CN(C)C(=O)c2cc(S(=O)(=O)NCc3ccccc3)ccc2C)c1	31.9	HuH7 TTR inh=i;TTR act confirm=i
CCCCn1nc2cc(C(=O)NCc3cc(C(F)(F)F)cc(C(F)(F)F)c3)ccc2c1OCC	i
Cc1ccc(NC(=O)CCn2ccc([N+](=O)[O-])n2)nc1	29	HuH7 TTR inh=i;TTR act confirm=i
CCCNc1nc2c(c(=O)n(C)c(=O)n2C)n1Cc1cccc(C)c1	i
O=C(CCCCCN1C(=O)[C@@H]2Cc3ccccc3CN2C1=O)Nc1ccccc1F	11	HuH7 TTR inh=i;TTR act confirm=i
SMILES	TTR transcr act	others
C[C@H](CO)N1C[C@H](C)[C@@H](CN(C)C(=O)NC2CCCCC2)OCc2cn(nn2)CCCC1=O	i
CCC[C@H]1[C@@H](OC(=O)NCCc2ccccc2)CC[C@@]23CCCN2C(=O)CCC[C@@H]13	i
CCCc1cc(Nc2ccc(C)cc2)n2ncnc2n1	i
Cc1cc(C(=O)NNC(=S)NCC(C)C)no1	i
COC(=O)Cn1c2ccccc2c(=O)n1C(C)C	i
Cc1ccc(/C=N/NC(=O)c2csc(C)c2)o1	23	HuH7 TTR inh=16;TTR act confirm=i
Cn1cnc([N+](=O)[O-])c1Sc1ncnc2nc[nH]c12	i
C[C@]12C(=O)N(c3cccc(Cl)c3)C(=O)N1[C@@H]1c3ccccc3OC[C@@H]1[C@H]2c1ccccc1	i
C[C@H](CO)N1C[C@H](C)[C@@H](CN(C)C(=O)NC2CCCC2)Oc2cc(Br)ccc2S1(=O)=O	18	HuH7 TTR inh=i;TTR act confirm=i
CCOC(=O)[C@]12CCCC=C1N(CCCOC)C(=O)[C@@H]2CC(=O)NCc1ccc(C)o1	i
CCn1cnc2c1c(=O)n(CC(=O)Nc1ccc3c(c1)OC(F)(F)O3)c(=O)n2Cc1ccccc1	i
Cc1nc2ccccn2c1P(=O)(c1ccccc1)c1ccccc1	i
C=CC[C@@H](CC(=O)NCCO)C(=O)N[C@@H](C)COC(=O)[C@@H](CC=C)Cc1ccc(F)cc1	21	HuH7 TTR inh=i;TTR act confirm=i
CC(C)CCNC(=O)C1COC(O)(C(Cc2ccccc2)NC(=O)[C@@H](NC(=O)OCc2ccccc2)C(C)C)CN1 (stereo not given in full)	i
COC(=O)[C@]12C[C@H](CC(=O)NCc3ccc(OC)c(OC)c3)C(=O)N(CCc3ccc(OC)c(OC)c3)C1=C[C@H](COCc1ccccc1)O[C@@H]2C	i
Cc1ccc(CN2CCCCC(NC(=O)c3ccccc3)C2=O)cc1 (stereo not given)	i
O=C(NNC(=O)c1ccco1)c1ccc(NS(=O)(=O)c2cccs2)cc1	14	HuH7 TTR inh=i;TTR act confirm=i

Screening results from PubChem.
